PubChem BioAssay (EPA / NIEHS)
Active and inactive are the calls of the source. The calls were made as follows: active = hit-call score of the fitted dose curve at least 0.9, where 1 is the maximum; inactive = score below 0.9.

molecular target: Transcription factor E2F1 (Homo sapiens) (UniProt Q01094); assay: ATG_E2F_CIS: Attagene CIS-FACTORIAL HepG2 Assay for human E2F Transcription Factor 1 (AID 2282935); conditions: HepG2 Attagene cis-reporter, E2F reporter RNA transcripts; actives raise or lower the signal
Procedure: ATG_CIS is a cell-based, multiplexed-readout assay that uses HepG2, a human liver cell line, with measurements taken at 24 hours after chemical dosing in a 24-well plate.ATG_E2F_CIS is one of 52 assay component(s) measured or calculated from the ATG_CIS assay. It is designed to make measurements of mRNA induction, a form of inducible reporter, as detected with fluorescence intensity signals by Reverse transcription polymerase chain reaction (RT-PCR) and Capillary electrophoresis technology.Data from the assay component ATG_E2F_CIS was analyzed into 1 assay endpoint. This assay endpoint, ATG_E2F_CIS, was analyzed with bidirectional fitting relative to DMSO as the negative control and baseline of activity. Using a type of inducible reporter, measures of mRNA for gain or loss-of-signal activity can be used to understand the reporter gene at the transcription factor-level as they relate to the gene E2F1. Furthermore, this assay endpoint can be referred to as a primary readout, because this assay has produced multiple assay endpoints where this one serves a reporter gene function. To generalize the intended target to other relatable targets, this assay endpoint is annotated to the dna binding intended target family, where the subfamily is E2F transcription factor.
Human liver HepG2 cells are transiently transfected with multiple reporter transcription units (MRTUs) in 6-well plates using FuGene 6 reagent (Roche; 3 ml FuGene/1 mg DNA). The MRTU constructs are regulated by a cis-regulating element (promoter). […] A major difference between the CIS and TRANS system is that in CIS activities of endogenous TFs are measured, whereas the TRANS assay evaluates changes in activities of exogenous, chimeric NR-Gal4 proteins. […] At the end of 24 hour incubation, total RNA was isolated using TriZol reagent (Invitrogen). The isolated RNA is then reverse-transcribed using oligo(dT) primer and Mo-MLV reverse transcriptase (Invitrogen) with DNAse I (Ambion) treatment for 30 min. The one-tenth of the produced cDNA was amplified by PCR using Taq DNA polymerase (Invitrogen) and two reporter sequence-specific primers. The PCR products were fluorescently labeled by primer extension with 6-arboxyfluorescein (6-FAM) 5'-labeled reporter sequence-specific primer (2 min at 95 C, 20 s at 68 C and 10 min at 72 C) and these products were digested with 5U of HpaI (New England Biolabs) for 2h at 37 C. The fragments were purified using Qiaquick PCR columns (Qiagen), analyzed on an ABI 3130xL genetic analyzer (Applied Biosystems) with peak positions identified by using a set of X-rhodamine (ROX)-labeled MapMarker1000 molecular weight standards (BioVentures). The raw capillary electrophoresis data was processed using Attagraph software (Attagene).

Chain of Transcription factor E2F1 (Homo sapiens) (Q01094 whole entry, looked up): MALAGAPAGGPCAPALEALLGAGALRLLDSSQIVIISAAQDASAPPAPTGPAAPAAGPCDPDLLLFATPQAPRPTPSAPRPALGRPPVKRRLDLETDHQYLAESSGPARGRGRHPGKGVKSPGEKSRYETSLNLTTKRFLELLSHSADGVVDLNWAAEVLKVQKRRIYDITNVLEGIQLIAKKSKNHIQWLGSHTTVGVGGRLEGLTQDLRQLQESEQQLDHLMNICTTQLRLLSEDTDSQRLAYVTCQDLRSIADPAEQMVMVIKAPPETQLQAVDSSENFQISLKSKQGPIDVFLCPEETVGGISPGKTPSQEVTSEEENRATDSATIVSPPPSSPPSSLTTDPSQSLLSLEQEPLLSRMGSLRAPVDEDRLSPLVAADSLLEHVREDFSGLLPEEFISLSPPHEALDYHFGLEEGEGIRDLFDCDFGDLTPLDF

outcome, inactive:
CC(=O)OC(C)(C)Cc1ccccc1
COC(OC)C(C)c1ccccc1 (stereo not given)
CCCN[C@H]1CCc2nc(N)sc2C1
C[C@H]1C[C@H]2[C@@H]3CCC4=CC(=O)C=C[C@]4(C)[C@@]3(F)[C@@H](O)C[C@]2(C)[C@@]1(O)C(=O)CO
CCCCCCCC#N
COc1ccc2ccccc2c1
CCOc1ccc2c(c1)C(C)CC(C)(C)N2 (stereo not given)
CC(C)CC(=O)CC(C)CC(C)C (stereo not given)
CCCCCCC1CCC(=O)O1 (stereo not given)
CCC(C)NC(N)=O (stereo not given)
c1cc(N(CC2CO2)CC2CO2)ccc1Cc1ccc(N(CC2CO2)CC2CO2)cc1 (stereo not given)
CN(C)CCCN1c2ccccc2CCc2ccc(Cl)cc21
Clc1ccccn1
[O-][n+]1ccc(Cl)cc1
NC(=O)c1ccc(N)cc1
CCc1cc(C(N)=S)ccn1
CN(C)N=Nc1ccccc1
c1cc[c]([Bi]([c]2ccccc2)[c]2ccccc2)cc1
O=C(C(=O)c1ccccc1)c1ccccc1
Cc1cc(-n2nc3ccc(Cl)cc3n2)c(O)c(C(C)(C)C)c1
COc1ccccc1OCC(O)CO (stereo not given)
C1=CCC=C1
C=C(C)C(=O)OCC1CCCO1 (stereo not given)
OCCOCCOCCOCCOCCO
CC1=CCCC(C)(C)C12CCC(C)O2 (stereo not given)
CNC(=C[N+](=O)[O-])NCCSCc1csc(CN(C)C)n1
CCC(C)(CCC(C)C)C(=O)O (stereo not given)
CC1=NN(c2cc(Cl)c(S(=O)(=O)O)cc2Cl)C(=O)C1N=Nc1ccc(S(=O)(=O)O)cc1 (stereo not given)
CCCCCCCCCCCCCC
CCCCCCC1CCCC(=O)O1 (stereo not given)
COc1cccc(OC)c1C(=O)O
CC(C)=CCOC(=O)c1ccccc1
COC(=O)c1ccccc1
O=C(O)c1cc(Cl)cc(Cl)c1O
O=C(O)/C=C\C(=O)O
NCc1ccccc1
Cc1ccnc(N)c1
c1ccc(CNc2ncnc3nc[nH]c23)cc1
Sc1nc2ccccc2s1
CC(=O)Nc1c(I)c(NC(C)=O)c(I)c(C(=O)O)c1I
